# Compound activity: PubChem, Broad Institute
# aSyn 5UTR act – Activators via SNCA 5'UTR binding, MLPCN; alpha-synuclein 5'UTR reporter, activators screen; activity score, % (tested at 7.5 µM), hits read low; 300,000 compounds, 7.1% hits; AID 1814, 2009; in the data active = activity score below about -60%
# * = called active by the depositor. A selection follows.
SMILES,aSyn 5UTR act
O=C(NC(=S)Nc1cc(Cl)ccc1O)c1cccc(Br)c1,-80.9*
CC(=O)c1sc(Nc2nc3ccc(F)cc3s2)nc1C,-216.3*
CCC(C)NC(=O)CCC(=O)Nc1ccc2nc(N3CCOCC3)cc(C)c2c1 (centres undefined),-86.1*
Cc1ccc(C2NC(=O)c3ccccc3N2)s1 (centres undefined),-168.1*
O=S(=O)(c1ccc(Cl)cc1)N1CCN(Cc2ccc(O)c3ncccc23)CC1,77.2
O=C(O)CSc1nc2sc3c(c2c(=O)n1Cc1ccccc1)CCCCC3,-230.4*
COc1ccccc1Nc1nc(-c2cccs2)cs1,-254.2*
COc1ccccc1C(=O)NNC(=O)c1cccc(Br)c1,-114.6*
Cc1ccc(C(=O)Nc2ccc(Br)c(C(F)(F)F)c2)cc1,-211.7*
CCOc1ccc2nc(NC(=O)CSC3=NCCS3)sc2c1,-77.0*
CC(=O)Nc1ccc(/C=C/c2ccc3c([N+](=O)[O-])cccc3n2)cc1,-163.7*
CC1CCN(C(=O)c2ccc(-c3ccccc3Cl)o2)CC1,-103.6*
O=C(/C=C/c1ccc2c(c1)OCCCO2)c1ccc2ccccc2c1O,-157.8*
CCOC(=O)CSc1nc2ccc(N3CCOCC3)cc2c(=O)n1Cc1ccc2c(c1)OCO2,-81.9*
O=C(O)c1ccc(NNC(=S)Nc2cc(C(F)(F)F)ccc2Cl)cc1,-141.5*
CCn1c2ccccc2c2cc(NC(=O)CSc3nnc(-c4cccc(C)c4)o3)ccc21,-62.7*
COc1ccc(C(=O)CC(=O)c2ccccc2)cc1,-125.0*
O=[N+]([O-])c1ccccc1N/N=C/c1cccc(O)c1O,-104.2*
O=C(/C=C/c1ccccc1Cl)Nc1ccc(Cl)cn1,-118.3*
Oc1cccc2ccc(Nc3ccccn3)nc12,98.4
O=C(COc1ccccc1)Nc1ccc(Cl)cc1Cl,-154.4*
O=C(Cc1ccccc1)N/N=C/c1ccccc1OCc1ccc(Cl)cc1,-95.2*
O=C(Nc1ccc2c(c1)OCO2)c1cc(-c2ccc(O)cc2)on1,-158.5*
Cc1cc(C)nc(NC(=S)Nc2ccccc2)n1,-83.7*
CCOC(=O)c1ccc2c(c1)[nH]c(=S)n2CC,-64.2*
SMILES,aSyn 5UTR act
Cc1ccc(C)c(S(=O)(=O)NC(C)C(=O)Nc2ccc(-c3nc4ccccc4s3)cc2)c1 (centres undefined),-108.1*
Cn1c(CN2CCCC2)nc2cc(NC(=O)c3cccs3)ccc21,-76.4*
Cc1nn(Cc2ccc(Cl)cc2)c(C)c1NC(=O)c1cc(-c2ccc3c(c2)OCO3)on1,61.5
O=C(NNC(=O)c1ccc(-c2ccccc2)cc1)c1ccccc1,-63.9*
COc1ccc(/C=C/C(=O)NC2CCCCCCC2)cc1S(=O)(=O)N1CCOCC1,-112.3*
COc1cccc(Cn2c(NCc3cccnc3)nc3c2c(=O)n(C)c(=O)n3C)c1,71.3
CN(C)c1ccc(NC(=O)Nc2cccc(Cl)c2)cc1,-137.6*
O=C(Nc1cccc(F)c1)c1ccc(-c2ccccc2Cl)o1,-172.6*
COC(=O)c1cc2c(=O)c3ccccc3oc2nc1C,-172.5*
CCO[C@H]1OC(C(=O)NCc2nc3ccccc3[nH]2)=C[C@@H](C2CC2)[C@@H]1CCCO,79.9
CN(C)c1ccc(N/C=C/C(=O)c2ccco2)cc1,-105.1*
COc1ccc(C(=O)Cc2cc3cccc(OC)c3oc2=O)cc1,-78.9*
CC(C)N(Cc1nccn1C)C(=O)CCc1nnc(CCCc2ccccc2)o1,-119.9*
COc1ccc(CCNC(=O)C2CC(c3ccccc3[N+](=O)[O-])=NO2)cc1 (centres undefined),-95.0*
COc1ccc(C2CC(=O)c3ccccc3O2)cc1 (centres undefined),-147.5*
O=[N+]([O-])/C(C(Cl)=C(Cl)Cl)=C(\Sc1ccccc1)N1CCCCC1,-115.9*
O=C(/C=C/c1ccc(Cl)cc1Cl)NC(=S)Nc1ccccn1,-223.9*
CC(C)(C)c1ccc(C(=O)Nc2sc3c(c2C(=O)O)CCC3)cc1,95.0
COc1ccsc1NC(=O)OCc1ccc(Cl)cc1,-69.0*
Cc1cc(C(=O)N/N=C/c2cccs2)n[nH]1,-83.1*
COCCN1CCN(C(=O)c2cc(COc3ccc(Cl)cc3OC)on2)CC1,-120.0*
COc1ccc(Nc2oc(COc3ccc(OC)cc3)nc2C#N)cc1,77.9
O=C(Nc1nnc(SCc2ccccc2)s1)c1cc2c(s1)CCCC2,-80.0*
CCC1SC(=NC(=O)c2ccc(Cl)c(Cl)c2)NC1=O (centres undefined),-75.5*
Cc1ccc2c(c1)C(=O)C(=O)N2CCCOc1ccccc1,-67.5*
SMILES,aSyn 5UTR act
O=C(Nc1ccc(Cl)c(Cl)c1)Nc1ccon1,-69.4*
Cc1cnc(NC(=O)CC2CCCC2)s1,-130.7*
Nc1nc2ccc(NC(=O)c3ccco3)cc2s1,-116.0*
Cc1cc(N/N=C/c2c(O)ccc3ccccc23)nc(-c2ccccc2O)n1,72.0
N#CCSc1ccc2nc(-c3ccccc3)cn2n1,-103.7*
CCOC(=O)CNC(=O)c1cc(-c2ccccn2)nc2c(C)c(Cl)ccc12,-65.6*
N/C(=N\OC(=O)c1cccs1)c1ccccc1,-250.1*
Cc1cc(NC(=O)c2ccc3nc(C)sc3c2)no1,-122.8*
COc1ccc(NC(=O)c2ccccn2)cc1,74.5
Cc1ccc(Nc2nc(N)nc(CC#N)n2)cc1,-117.6*
COc1ccc(Cl)cc1C(=O)Nc1nc2ccccc2[nH]1,89.1
Fc1ccc(CSc2ccc(-c3cccs3)nn2)cc1,-120.6*
O=C(Nc1ccc(C(=O)N2CCCCC2)cc1)Nc1cccc(Cl)c1,-81.6*
COc1cccc(COC(=O)Nc2ccccc2F)c1,-146.0*
COc1ccc(NC(=O)c2cc(F)c(F)cc2Cl)cc1Cl,-92.9*
CC(C)CCNC(=O)/C=C/c1ccc(Br)cc1,-64.1*
Cc1ccc2[nH]c3c(NCCCN4CCCC4=O)ncnc3c2c1,-77.1*
Cc1ccc(/C=N/NC(=O)Cc2ccc(Cl)cc2)c(O)c1,66.4
CCOC(=O)N=Nc1c2ccccc2c2nc3no[nH]c3nc12,118.7
COc1ccc(-c2cc(C(=O)Nc3cc(C)ccc3O)no2)cc1,-132.2*
CCN(CC)c1ccc(NC(=S)Nc2ccc(F)cc2)cc1,-91.2*
O=C(NCC1CC1)Nc1ccc(Cl)cc1,-79.4*
O=C(/C=C/N1CCOCC1)c1cc2ccccc2o1,-82.4*
CN(C)c1ccc(-c2ccccc2)nn1,-148.3*
O=C(CC(=O)c1ccccc1)Nc1ccccc1,-110.3*
SMILES,aSyn 5UTR act
Oc1ccc2ccccc2c1/C=N/Nc1nnc(-c2ncc[nH]2)c2ccccc12,101.7
C/C(=C\C(=O)c1ccc(Br)cc1)NCc1ccccc1,-112.8*
O=C(c1ccc(F)cc1)c1cc2ccccc2o1,-171.4*
O=C(Cc1ccccc1[N+](=O)[O-])NCc1ccc2c(c1)OCO2,-122.6*
CCN(CC)c1ccc(C=N/C(C#N)=C(\N)C#N)cc1,-138.1*
C#CCN(C)CCCOc1ccc(Cl)cc1Cl,-79.0*
COc1ccc(NC(=O)Nc2ccc(C(C)C)cc2)cc1,-75.0*
Cc1ccc(-c2cc(C(=O)Nc3ccc4c(c3)OCCO4)c3ccccc3n2)cc1,-74.3*
O=C(NC1=NCCS1)c1ccc(Cl)cc1,-180.5*
CCOc1ccc(OCCN2C(=O)c3ccccc3C2=O)cc1,-94.5*
CCOc1ccc(NC2=C(OC)C(=O)c3ccccc3C2=O)cc1,-94.4*
Cc1cc(C(F)(F)F)c2c(N)c(C(=O)Nc3cc(C)on3)sc2n1,-124.7*
Cc1ccc(NC(=O)Nc2nnc(-c3ccccc3F)s2)cc1,-84.5*
